The campaign covered roughly 2,200 compounds. About 1,200 (55%) were called active. Cut-off not given; nearly all actives show IC50 up to about 92 µM. The set was probably picked from earlier hits. This is one part of the list.
assay: counter assay for TAg ATPase ADP read-out – biochemical, ADP-Hunter, fluorescence, counter-screen (AID 2501); conditions: series mostly up to 100 µM;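 further: purified T antigen ATPase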

Structure (SMILES) | IC50
CC(C)CC(NC(=O)C1CCC(=O)N1C(=O)OCc1ccccc1)C(=O)NC(Cc1ccccc1)C(N)=O (stereo unspecified) | inactive
O=[N+]([O-])c1cccnc1SCc1ccccc1 | inactive
O=C(O)/C=C/C(=O)c1ccc2c(c1)CCc1ccccc1-2 | inactive
Cc1ccc(C(=O)Oc2oc(-c3ccccc3)nc2C=Nc2ccc(N(C)C)cc2)cc1 | inactive
CN(C)c1ccc(NC(=O)c2ccc3nc[nH]c3c2)cc1 | 3.67 µM (active)
O/N=C/c1ccc2ccccc2c1 | inactive
N#C/C(=C\c1ccc(O)c([N+](=O)[O-])c1)C(=O)NCc1ccccc1 | inactive
COc1cc(/C=N/N=C2/C(=O)Nc3ccccc32)ccc1O | 4.52 µM (active)
O=C(NCCO)c1ccc2nc(-c3ccco3)c(-c3ccco3)nc2c1 | inactive
Nc1cc(CN2C(=O)c3ccccc3C2=O)cc(Cl)c1O | 4.47 µM (active)
O=C(NC(=S)N1CCN(c2ccc(O)cc2)CC1)c1cccs1 | 5.56 µM (active)
Cc1cccc(-c2ncc(CN3CCCC(CO)(Cc4ccccc4C)C3)cn2)c1 (stereo unspecified) | inactive
COc1ccc(NC2CCCN(C(=O)c3ccc(OC)cc3OC)C2)cc1 (stereo unspecified) | 3.38 µM (active)
CCCCNC(=O)c1onc(CCl)c1C(=O)OC | inactive
N#Cc1c(SCC(=O)Nc2nncs2)sc2c(O)cc(=O)[nH]c12 | inactive
COc1cc(/C=N/NC(=O)C(=O)NCC2CCCO2)ccc1O (stereo unspecified) | 4.13 µM (active)
Oc1cccc2cnccc12 | 5.53 µM (active)
Nc1ccc(Sc2ccccc2CC(=O)O)cc1 | 16.9 µM (active)
Cc1cc(=O)oc2c(N)c(O)ccc12 | 2.9 µM (active)
CCCCn1c(-c2cccc3ccccc23)nc2cc3[nH]c(=O)c(C(C)C)nc3cc21 | inactive
CCc1c(C)nc2ncnn2c1N1CCCC(C(=O)Nc2cc(F)ccc2C)C1 (stereo unspecified) | inactive
O=c1cc2oc3cc(O)c(O)cc3c(-c3ccccc3[N+](=O)[O-])c-2cc1O | 7.23 µM (active)
Cc1cc2c(n1-c1ccc(C(=O)O)cc1)CCCCC2 | inactive
CCCNC(=O)c1ccc(CNc2c(N3CCC(C(=O)OCC)CC3)c(=O)c2=O)cc1 | inactive

Structure (SMILES) | IC50
Cc1cc(-c2n[nH]c(=S)n2/N=C/c2cccs2)n[nH]1 | 52.3 µM (active)
O=C(CN1C(=O)/C(=C/c2ccco2)SC1=S)Nc1ccc(O)c(C(=O)O)c1 | inactive
Cc1ccc(/C=N/N2C(=O)c3ccccc3NC2c2ccc(C)cc2)cc1 (stereo unspecified) | inactive
C=CCn1c(SCC(C)=O)nc2scc(-c3ccco3)c2c1=O | inactive
C=CC(=O)Oc1ccc(N2Cc3ccccc3C2=O)cc1 | 8.19 µM (active)
Nc1ccc(C(=O)Nc2ccccc2C(=O)O)cc1 | inactive
COc1cc(/C=N/Nc2nncn2/N=C/c2ccc(O)c(OC)c2)ccc1O | 4.48 µM (active)
O=C(CSc1cccc2cccnc12)N/N=C/c1ccc(O)cc1 | 4.35 µM (active)
CCOc1cc(C(c2c(C)[nH][nH]c2=O)c2c(C)[nH][nH]c2=O)ccc1O | 4.65 µM (active)
CN(C)c1ccc(NC(=S)NCC2CCCO2)cc1 (stereo unspecified) | 7.16 µM (active)
O=C(CCc1nnc(C2(c3ccc(Cl)cc3)CCC2)o1)N1CCCC(O)C1 (stereo unspecified) | inactive
COc1cc(/C=C2/C(=O)NN(c3cccc(C)c3)C2=O)ccc1OC(=O)c1ccco1 | 27.4 µM (active)
COc1cc(/C=N/NC(=O)CC#N)cc(Br)c1O | 6.13 µM (active)
O=C1NN(c2cccc(Br)c2)C(=O)/C1=C\c1ccc(O)cc1 | 11.6 µM (active)
COc1c(F)c(F)c(C(=O)O)c(Nc2ccc(C)cc2)c1F | inactive
CCOc1ccc(NC(=O)c2nnn(CC(=O)Nc3ccccc3OC)c2N)cc1 | inactive
O=C(C1=C[C@@H](c2ccc(Br)cc2)C[C@@H](OCCCCO)O1)N1CCOCC1 | inactive
CC(/C=N/n1c(-c2cccnc2)n[nH]c1=S)=C\c1ccccc1 | 38.8 µM (active)
O=S(=O)(c1cccs1)N1CN(CC2CCCO2)c2nc3ccccc3nc21 (stereo unspecified) | inactive
Cc1cc(C)c2c(CCl)cc(=O)oc2c1 | inactive
O=C(Nc1ccc(S(=O)(=O)N2CCCC2)cc1)N1c2ccccc2Sc2ccccc21 | inactive
COc1cc(/C(C)=N/NC(=O)CSc2nc3ccccc3[nH]2)ccc1O | 6.48 µM (active)
CCOc1cc(/C=N/NC(=O)CCn2nnc3ccccc32)ccc1O | 3.32 µM (active)
C#CCOCCOCCOCCNc1nc(N2CCN(C(=O)CCCCCCCCCCNC(=O)[C@H]([C@@H](C)CC)n3cc(CCCCCN)nn3)CC2)nc(N2CCN(C(=O)CCCCCCCCCCNC(=O)[C@@H]([C@H](C)CC)n3cc(CCCCCN)nn3)CC2)n1 | inactive

Structure (SMILES) | IC50
Cc1c(NC(=O)CN2CCN(c3ccc(O)cc3)CC2)c(=O)n(-c2ccccc2)n1C | 8.18 µM (active)
CCOC(=O)C1=C(C)NC(=S)NC1c1ccc(OC(=O)c2ccco2)cc1 (stereo unspecified) | inactive
Nc1nc(-c2cccs2)c(NC(=O)c2ccccc2)s1 | 10.4 µM (active)
Cc1ccc(/C=N\NC(=O)COc2ccc(C)cc2[N+](=O)[O-])cc1 | 23.3 µM (active)
CCOc1ccc(C(=O)CSCC(=O)O)cc1 | inactive
C/C(=N/NC(N)=S)c1cc2ccc(O)cc2oc1=O | 25.3 µM (active)
CCN(CC(=O)NC(C)C)C(=O)Cc1ccc(C)c(C)c1 | inactive
COC1=C/C(=C/c2c(N)n3nc(-c4ccc(C)cc4)sc3nc2=O)C=CC1=O | 10.8 µM (active)
COc1ccc(/C=N/NC(=O)CCc2n[nH]c(=O)[nH]c2=O)cc1O | 7.94 µM (active)
O=C(C1CCCN(S(=O)(=O)c2cccc3nonc23)C1)N1CCN(c2ccccc2)CC1 (stereo unspecified) | inactive
CNc1n[nH]c(=S)s1 | 92.7 µM (active)
COc1cc(/C=N/n2nnnc2N)ccc1O | 2.77 µM (active)
COc1ccc2nc3ccccc3nc2c1N | 19.9 µM (active)
Oc1c(C(c2ccco2)N2CCN(C(c3ccccc3)c3ccccc3)CC2)sc2ncnn12 (stereo unspecified) | inactive
CN(C)c1ccc(N/C=C/C(=O)C(F)(F)F)cc1 | 8.86 µM (active)
Cc1sc2nc(CSCC(=O)N(C)CC(=O)Nc3ccc(F)cc3)[nH]c(=O)c2c1C | inactive
CCOc1c(Br)cc(CNc2ccc(N3CCOCC3)cc2)cc1OC | 6.04 µM (active)
CSc1nc(-c2ccco2)nn1S(C)(=O)=O | inactive
O=C(CSc1n[nH]c(-c2ccccc2)n1)c1ccc(O)c(O)c1 | 10 µM (active)
COc1ccc(-c2c(-c3ccc(O)cc3O)n[nH]c2C)cc1OC | 13.2 µM (active)
CCn1cc(CN2CCC(n3nccc3NC(=O)c3ccccc3OC)CC2)cn1 | inactive
COc1cc(OC)c(C2CC(=O)N3CN(C)CSC3=C2C#N)cc1OC (stereo unspecified) | 83.4 µM (active)
CCOC(=O)c1c(NC(C)=O)sc2c(O)c(Br)cc(Br)c12 | 28.4 µM (active)
CCN(CC)c1ccc(NC(=O)CCNS(=O)(=O)c2ccc3c(c2)CCC(=O)N3)c(C)c1 | 7.36 µM (active)

Structure (SMILES) | IC50
CC(C)n1c(=S)[nH]c2c1c(=O)[nH]c(=O)n2C | 92 µM (active)
O=C(N/N=C/c1ccc(O)c(O)c1)N/N=C/c1ccc(O)c(O)c1 | 1.85 µM (active)
O=S(=O)(Nc1cccc(-c2cn3ccsc3n2)c1)c1ccc(F)cc1 | inactive
COc1ccc(/C=C2\C(=O)ON=C2c2ccccc2)cc1OC | inactive
CC1=C/C(=N\OS(=O)(=O)c2ccccc2)C(C(C)C)=CC1=O | inactive
N#Cc1c(NC(=O)CCC(=O)O)sc2c1CCCC2 | inactive
COc1ccc(/C=N/Nc2nc(N3CCCC3)nc(N3CCCC3)n2)cc1O | 3.91 µM (active)
CCOc1ccc(OC(=O)c2cccc(S(=O)(=O)N3CCN(C)CC3)c2)cc1 | 41.5 µM (active)
O=c1[nH]sc2ccccc12 | inactive
Oc1cc2c(cc1O)C1c3ccc(O)c(O)c3OCC1(O)C2 (stereo unspecified) | inactive
O=S(=O)(Nc1cccc(C(F)(F)F)c1)c1cnc[nH]1 | inactive
CCOc1cc(/C=N/NC(=O)Nc2ccccc2)ccc1O | 9.13 µM (active)
COc1cc(/C=N/NC(=O)c2ccc3c(c2)OCCO3)cc(Cl)c1O | 6.64 µM (active)
NC(=O)N/N=C/c1c(Sc2nnnn2-c2ccccc2)nc2ccccn2c1=O | inactive
Cc1ccc2oc(=O)c(/C=C(\O)CC(C)C)nc2c1 | 4.38 µM (active)
N#CC(C#N)=C1C=CC=CN1/C(=C\c1ccco1)C(=O)c1ccc(Br)cc1 | inactive
O=C1C(=Cc2ccc(Br)o2)C(=O)c2ccccc21 | inactive
CNC[C@@H](C)NC[C@@H](Cc1ccccc1)NCCc1ccccc1 | inactive
C(=N\Nc1nc2ccccc2[nH]1)/c1cccs1 | 7.86 µM (active)
COc1ccc(C(=O)CC(c2ccccc2)C2CCCCC2=O)cc1 (stereo unspecified) | inactive
CCOc1ccccc1NC(=O)COC(=O)c1cccc(-c2ccc(OC(C)=O)cc2)c1 | inactive
COc1cc(-c2cc(=O)c3ccccc3o2)ccc1O | 3.14 µM (active)
CN=c1scc(C)n1/N=C/c1cc(Br)c(O)c(OC)c1 | 5.68 µM (active)
Cc1cc(C)c(S(=O)(=O)/N=C2/C=C(SCC(=O)O)C(=O)c3ccccc32)cc1C | inactive

Reference: PubChem BioAssay AID2501 (Southern Research Specialized Biocontainment Screening …, 2010)
